{"source": "PubChem BioAssay (EPA / NIEHS)", "note": "Inconclusive results are not listed. The source made the active and inactive calls. The calls were made as follows: active = hit-call score of the fitted dose curve at least 0.9, where 1 is the maximum; inconclusive = response in the unintended direction; inactive = score below 0.9.", "data": [{"read-out": "Cytochrome P450 2C19 (Homo sapiens) (UniProt P33261)", "test": "CLD_CYP2C19_24hr: CellzDirect (CLD) Gene Expression Assay for xenobiotic metabolism (CYP2C19) at 24 hours (AID 2283687);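 also: activity means mRNA induction above DMSO vehicle baseline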", "description": "CLD_24hr is a cell-based, multiplexed-readout assay that uses hepatocyte, a human liver primary cell, with measurements taken at 24 hours after chemical dosing in a 96-well plate.CLD_CYP2C19_24hr is one of 16 assay component(s) measured or calculated from the CLD_24hr assay. It is designed to make measurements of mRNA induction, a form of inducible reporter, as detected with chemiluminescence signals by Quantitative Nuclease Protection Assay (qNPA) technology.Data from the assay component CLD_CYP2C19_24hr was analyzed at the endpoint, CLD_CYP2C19_24hr, in the positive analysis fitting direction relative to DMSO as the negative control and baseline of activity. Using a type of inducible reporter, gain-of-signal activity can be used to understand changes in the reporter gene as they relate to the gene CYP2C19. Furthermore, this assay endpoint can be referred to as a primary readout. To generalize the intended target to other relatable targets, this assay endpoint is annotated to the cyp intended target family, where subfamily is xenobiotic metabolism.\nHuman hepatocyte cultures were treated daily for two consecutive days with fresh dosing solutions containing appropriate concentrations of the 320 ToxCast chemicals (chemical identities were blinded to CellzDirect and other ToxCast collaborators), vehicle control (0.2% DMSO), and positive control inducers as summarized in Table 1. Due to the large number of treatment groups and chemicals examined, the ToxCast chemicals were divided into two groups (spanning two independent cultures of hepatocytes from separate donor preparations (Hu778: ToxCast plates 1 and 2; Hu776: ToxCast plates 3 and 4). Each preparation of human hepatocyte cultures was treated with respective vehicle control, medium only control, set of six positive controls/reference chemicals for the five hepatic receptor pathways, and a subset of eight of the ToxCast chemicals (indoxacarb, pyrithiobac-sodium, norflurazon, cyhalofop-butyl, methomyl, thiram, acetochlor, and propiconazole). These replicate data, coupled with internal replicates designed within the blinded ToxCast chemical library, provided additional data to evaluate interindividual differences between hepatocyte preparations and their potential impact on chemical profiles.Cell morphology and integrity were evaluated using phase-contrast microscopy as an indicator of hepatocyte cell health (Tyson & Green, 1987). Cultures for each treatment group (i.e., media, vehicle [0.2% DMSO], positive control inducers [multiple concentrations], and the ToxCast chemicals [multiple concentrations]) were observed and cell morphology was assessed relative to vehicle control cultures at each harvest time point (0, 6, 24, or 48 h). […] Images were evaluated at the conclusion of the study to assess changes in cell integrity and account for the effects of chemical exposure on uncharacteristic changes in concentration-dependent gene expression profiles. The results from these determinations of apparent cytotoxicity were annotated (yes/no) alongside the corresponding qNPA data for reference.At the conclusion of each treatment period, hepatocyte cultures (96-well) were washed with 1 volume of HBSS, lysed by addition of 25 ul ArrayPlate lysis buffer (HTG, Tucson, AZ), and 70 ul/well of Denaturation Oil, denatured by incubation at 95C for 10 min, and frozen at approximately -70C until analysis by nuclease protection assay (qNPA) (Roberts et al., 2007). For qNPA analysis, cell lysates were thawed at 50C for approximately 30 min, qNPA probes were added, and samples were incubated at 95C for 10 min to begin the detection process by denaturing the target RNA, dissociating the duplexes and secondary structure hybridization. At the conclusion of the hybridization period, S1 nuclease reagent was added to each sample to digest all nonprotected nucleotides at 50C for 60-90 min. […]", "values": [{"smiles": "COC(=O)c1ccccc1S(=O)(=O)NC(=O)Nc1nc(C)nc(OC)n1", "outcome": "inactive"}, {"smiles": "CCS(=O)(=O)c1cccnc1S(=O)(=O)NC(=O)Nc1nc(OC)cc(OC)n1", "outcome": "inactive"}, {"smiles": "Oc1ccc(Cl)cc1Cc1ccccc1", "outcome": "inactive"}, {"smiles": "CC(C)OC(=O)Nc1cccc(Cl)c1", "outcome": "inactive"}, {"smiles": "COC(=O)c1ccccc1CS(=O)(=O)NC(=O)Nc1nc(OC)cc(OC)n1", "outcome": "inactive"}, {"smiles": "CNC(=O)Oc1cccc(N=CN(C)C)c1", "outcome": "inactive"}, {"smiles": "OCCOc1ccccc1", "outcome": "inactive"}, {"smiles": "CNC(=O)CSP(=S)(OC)OC", "outcome": "inactive"}, {"smiles": "CCc1ccc(C(=O)NN(C(=O)c2cc(C)cc(C)c2)C(C)(C)C)cc1", "outcome": "inactive"}, {"smiles": "Cc1[nH]c(=O)n(C(C)(C)C)c(=O)c1Cl", "outcome": "inactive"}, {"smiles": "CC1(C)C(C=C(Cl)Cl)C1C(=O)OC(C#N)c1ccc(F)c(Oc2ccccc2)c1", "note": "(centres undefined)", "outcome": "inactive"}, {"smiles": "O=S(=O)(O)C(F)(F)C(F)(F)C(F)(F)C(F)(F)C(F)(F)C(F)(F)C(F)(F)C(F)(F)F", "outcome": "inactive"}, {"smiles": "CC(C)(C)C(O)C(Oc1ccc(Cl)cc1)n1cncn1", "note": "(centres undefined)", "outcome": "inactive"}, {"smiles": "O=S1OCC2C(CO1)C1(Cl)C(Cl)=C(Cl)C2(Cl)C1(Cl)Cl", "note": "(centres undefined)", "outcome": "inactive"}, {"smiles": "CC[C@H](C)[C@H]1O[C@]2(C=C[C@@H]1C)C[C@@H]1C[C@@H](C/C=C(\\C)[C@@H](O[C@H]3C[C@H](OC)[C@@H](O[C@H]4C[C@H](OC)[C@@H](O)[C@H](C)O4)[C@H](C)O3)[C@@H](C)/C=C/C=C3\\CO[C@@H]4[C@H](O)C(C)=C[C@@H](C(=O)O1)[C@]34O)O2", "note": "(tested in a mixture with another compound)", "outcome": "inactive"}, {"smiles": "ClC1C(Cl)C(Cl)C(Cl)C(Cl)C1Cl", "note": "(centres undefined)", "outcome": "inactive"}, {"smiles": "Clc1ccccc1-c1nnc(-c2ccccc2Cl)nn1", "outcome": "inactive"}, {"smiles": "O=C(O)CCCOc1ccc(Cl)cc1Cl", "outcome": "inactive"}, {"smiles": "CCN(CC)C(=O)SCc1ccc(Cl)cc1", "outcome": "inactive"}, {"smiles": "O=C(O)COc1ccc(Cl)cc1Cl", "outcome": "inactive"}, {"smiles": "CCC(C)(NC(=O)c1cc(Cl)c(C)c(Cl)c1)C(=O)CCl", "note": "(centres undefined)", "outcome": "inactive"}, {"smiles": "O=[N+]([O-])/N=C1\\NCCN1Cc1ccc(Cl)nc1", "outcome": "inactive"}, {"smiles": "[2H]C1([2H])[n+]2ccccc2-c2cccc[n+]2C1([2H])[2H]", "outcome": "inactive"}, {"smiles": "COc1cc(OC)nc(NC(=O)NS(=O)(=O)c2cc(NC=O)ccc2C(=O)N(C)C)n1", "outcome": "inactive"}, {"smiles": "Cc1cc(C)nc(NC(=O)NS(=O)(=O)c2ccccc2C(=O)OC2COC2)n1", "outcome": "inactive"}, {"smiles": "COC(=O)c1ccccc1S(=O)(=O)NC(=O)N(C)c1nc(C)nc(OC)n1", "outcome": "inactive"}, {"smiles": "N#CN", "outcome": "inactive"}, {"smiles": "COP(=O)(OC)OC=C(Cl)Cl", "outcome": "inactive"}, {"smiles": "CCOc1nc(NC)nc(NC(=O)NS(=O)(=O)c2ccccc2C(=O)OC)n1", "outcome": "inactive"}]}]}
